TDP1 cell noCPT: qHTS for Inhibitors of human tyrosyl-DNA phosphodiesterase 1 (TDP1): qHTS in cells in absence of CPT; DT40 Tdp1-/- hTDP1 cells, no CPT, ATP luminescence, 48 h; Potency, µM (doses to about 46.2 µM), for the others: at the top dose activity change, negative = growth inhibition, hits mostly inhibitors; 420,000 tested, 15% active; further: potency means the concentration at half of the fitted maximal effect; nearly all actives have a fitted effect of over 55% in size
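No-CPT arm: Tdp1-/-;hTDP1 DT40 cells (400/well) plus compounds, incubated ≥48 hr at 37 °C. Readout CellTiter-Glo luminescence.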
TDP1 cell CPT: growth inhibition of DT40 Tdp1-/-;hTDP1 cells with camptothecin (screen for TDP1 inhibitors) | chicken DT40 Tdp1-/-;hTDP1 cells + 20 nM CPT, ATP luminescence, 48 h | AID 686979 | 420,000 tested, 12% active | Potency, µM (titrated, usually from 46.2 µM), inactives show at the highest dose activity change, negative = growth inhibition, actives largely listed as inhibitors; further: potency means the concentration at half of the fitted maximal effect; nearly all actives have a fitted effect of over 55% in size
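Chicken DT40 Tdp1-/- cells complemented with human TDP1, 400 cells/well, exposed to compounds plus 20 nM camptothecin for at least 48 h at 37 C; viability read as ATP content by CellTiter-Glo luminescence.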
IL-1B inflam inh: inflammasome signaling inhibition, IL-1 beta readout. THP-1 LPS/ATP IL-1B secretion, AlphaLISA, 16 h; active compounds read low. activity change, % at 57.5 µM. 360,000 tested, 4.7% active; in the data active means activity change below about -50%; inconclusive means mostly about -30% to -49%
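THP-1 cells pretreated 1 hr with compounds (up to 57.5 uM final), then stimulated with LPS (250 ng/mL final) plus ATP (1.25 mM final); secreted IL-1B measured by AlphaLISA after 16 hr, decreased signal indicating inhibition.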
RORgamma inh: blocks mouse ROR gamma transcriptional activity; P51450; Drosophila S2 Gal4-RORgamma UAS-luciferase reporter, 20 h; Potency, µM (doses to about 53.6 µM), without a hit: at the highest dose activity change, negative = inhibition, hits mostly inhibitors; 310,000 tested, 5.4% active; further: potency means the concentration at half of the fitted maximal effect; nearly all actives have a fitted effect of over 60% in size
Target sequence (P51450 whole entry, looked up, the tested form may be a part): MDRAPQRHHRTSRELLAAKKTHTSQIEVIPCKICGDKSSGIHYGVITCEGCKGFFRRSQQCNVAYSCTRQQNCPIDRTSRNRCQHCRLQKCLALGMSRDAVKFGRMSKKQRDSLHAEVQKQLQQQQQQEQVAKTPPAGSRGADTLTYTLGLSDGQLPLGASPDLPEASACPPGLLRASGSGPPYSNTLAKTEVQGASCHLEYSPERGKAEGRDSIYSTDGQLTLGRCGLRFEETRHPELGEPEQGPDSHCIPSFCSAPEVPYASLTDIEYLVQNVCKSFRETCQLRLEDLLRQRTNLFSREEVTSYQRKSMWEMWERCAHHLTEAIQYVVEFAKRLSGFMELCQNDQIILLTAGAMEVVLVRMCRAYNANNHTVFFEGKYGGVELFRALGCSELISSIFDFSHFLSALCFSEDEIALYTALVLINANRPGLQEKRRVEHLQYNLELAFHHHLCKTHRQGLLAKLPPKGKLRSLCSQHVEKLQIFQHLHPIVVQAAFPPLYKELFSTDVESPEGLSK
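A Gal4/UAS one-hybrid system in insect cells: metallothionein-promoter Gal4–ROR gamma fusion plus Photinus luciferase reporter. Copper sulfate 700 uM final, 20 hr ambient incubation, luminescent detection after 10 min with reagent.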
VP16 counter: counter-screen for ROR gamma inhibitors: Gal4-VP16 reporter; 310,000 tested, 3.5% active; Drosophila S2 Gal4-VP16 UAS-luciferase, luminescence, 20 h; Potency, µM (highest dose often 53.6 µM), inactives show at the highest dose activity, negative = inhibition, actives largely listed as inhibitors; AID 2546;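 further: Gal4-VP16 expression switched on by copper sulfate through the metallothionein promoter; potency means the concentration at half of the fitted maximal effect; nearly all actives have a fitted effect of over 50% in size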
ELG1 repair inh: blocks ELG1-dependent DNA repair in HEK293T cells; HEK293T ELG1-luciferase reporter, luminescence, 16 h; DNA damage induced by 5-fluorouridine; Potency, µM (titrated, usually from 46.1 µM), without a hit: at the highest dose activity change, negative = inhibition, actives largely listed as inhibitors; 330,000 tested, 2.3% active; AID 504467; further: potency means the concentration at half of the fitted maximal effect; nearly all actives have a fitted effect of over 55% in size
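Luminescence from the luciferase reporter, measured 30 min after ONE-Glo reagent at room temperature, was the read-out. Beforehand, 2,000 cells per well were exposed for 16 hr at 37 °C to 5-fluorouridine together with compound or vehicle.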
* hit, by the source's call; i = inactive; ? = inconclusive; nt = no result given; [ ] = dose if it differs, or a comment. Shown are actives, neighbours in structure and some others; about 21% of the full set was active somewhere. Unless noted, the call rests on the fitted dose curve; in most records, active means well fitted curve in the direction sought with a large enough effect; inconclusive means small, poorly fitted or top-dose-only effect, or another doubt; inactive means no such curve, though single readings can be large; an effect the other way counts as inactive or inconclusive. On the % scale 0 is the no-effect control and ±100 the full control effect.

SMILES	TDP1 cell noCPT	TDP1 cell CPT	IL-1B inflam inh	RORgamma inh	VP16 counter	ELG1 repair inh
CCOC(=O)CCCCCC(=O)Nc1ccc2c(c1)C(=O)N([C@@H](C)CO)C[C@H](C)[C@H](CN(C)C(=O)NC(C)C)OCCCC[C@H](C)O2	-14%	-4%	3	nt	nt	nt
COc1cc2c(cc1OC)C1(C)N(CC2)C(C(C)=O)=NN1c1ccc(Cl)cc1 (stereo unspecified)	?	?	-11	11%	-2%	?
COc1ccc(-c2noc(CNS(=O)(=O)c3ccc(NC(C)=O)cc3)n2)cc1OC	2%	0%	?	-11%	5%	2%
CCC(CC)C(=O)NCc1ccc2c(c1)cc(C)n2C	?	10µM*	17	-2%	-4%	-5%
CN1CCc2c(sc3c2c(=O)n(-c2ccccc2)c2nnc(SCc4ccc(Cl)cc4)n32)C1	?	13µM*	-81*	19%	-18%	-5%
Cc1ccc(-c2noc(CCC(=O)NCC3CCCO3)n2)cc1 (stereo unspecified)	-9%	-10%	0	-3%	-6%	1%
Fc1ccc(-c2nc3n(n2)Cc2ccccc2-3)cc1	?	-24%	36	0%	?	?
CCc1ccc(C(=O)N2CCC(c3nc4ccccc4s3)CC2)cc1	?	?	0	-16%	-4%	27%
COc1ccc(NC(=O)C2CCCN(c3c4c(nc5ncnn35)CCC4)C2)cc1 (stereo unspecified)	23µM*	15µM*	-1	?	?	?
O=C(N/N=C/c1cn(-c2cccs2)nc1-c1ccccc1)c1ccccc1O	8.2µM*	13µM*	77	0.028µM*	?	?
CCCCOc1ccc(S(=O)(=O)Nc2cccc(-c3ccc(N4CCOCC4)nn3)c2)cc1	?	21µM*	nt	nt	nt	nt
CC(=O)c1ccc(NC(=O)CSc2nc(N)c3cc4c(nc3n2)CCCC4)cc1	?	?	-1	11%	-13%	-22%
CN(C)/C=C1/Sc2ccccc2C1=O	-22%	-8%	20	-9%	12%	?
CS(=O)(=O)N1CCN(C(=O)c2cc(-c3cccs3)nc3ccccc23)CC1	-19%	-10%	26	7%	3%	16µM*
O=C(C1CCN(S(=O)(=O)c2ccccc2)CC1)N1CCc2ccccc21	-22%	-25%	i	-29%	-3%	-3%
CCC1CN(CCNC(=O)c2cccc(N3CCCC3=O)c2)Cc2cc(OC)ccc2O1 (stereo unspecified)	-16%	-6%[9.04 µM]	nt	nt	nt	nt
OCC1CCN(Cc2cn(Cc3ccccc3)nc2-c2cc3ccccc3o2)CC1	?	?	-56*	4%	-11%	-13%
CCCCN1CC(=O)N2[C@H]3c4cc(Br)ccc4OC[C@@H]3[C@H](C(=O)OCC)[C@]2(C)C1=O	?	?	-16	nt	nt	-22%
Cc1cc(Cl)ccc1NS(=O)(=O)c1c(C(=O)N2CCC(C)CC2)c(C)n(C)c1C	16µM*	?	nt	nt	nt	nt
COc1cc2oc3ccc(C#Cc4ccccn4)cc3c(=O)c2cc1OC	23µM*	?	0	nt	nt	nt
O=C(Nc1cc(N2CCOCC2)ncn1)c1ccc(F)cc1	5.8µM*	-13%	-20	-3%	-17%	?
O=C(O)c1cccc2c1C(=O)c1ccc(N3CCCCC3)cc1S2(=O)=O	-3%	-2%	21	nt	nt	27%
Cc1ccc(C)c(NC(=O)C2CCCN(S(=O)(=O)c3cccc4nsnc34)C2)c1 (stereo unspecified)	26µM*	-31%	nt	nt	nt	nt
S=c1[nH]nc(-c2ccccn2)n1/N=C/c1ccc(-c2ccccc2Cl)o1	?	23%	-2	8.9µM*	-4%	?
CSc1ccc(OC2(C)CCN(Cc3ccccc3)C2)cc1 (stereo unspecified)	?	?	-21	nt	nt	nt
SMILES	TDP1 cell noCPT	TDP1 cell CPT	IL-1B inflam inh	RORgamma inh	VP16 counter	ELG1 repair inh
Cc1cc(C(=O)N/N=C/c2cc(Br)ccc2OC(=O)c2ccccc2)n[nH]1	6.5µM*	7.3µM*	166	?	3%[0.365 µM]	-14%
CCOc1ccc(NC(=O)Cn2nnc(C(=O)OC)c2C(=O)OC)cc1	-6%	12%	nt	nt	nt	nt
O=C(Nc1ccccc1Cl)N1CCC2(CC1)Oc1ccccc1C(=O)N2Cc1ccc(F)cc1	21µM*	?	nt	nt	nt	nt
CCCCNC(=O)N(c1c(N)n(Cc2ccccc2)c(=O)[nH]c1=O)C1CCCC1	24%	0%	17	-18%	3%	13%
COc1cc2oc3cc(C#Cc4ccc(N)cc4)ccc3c(=O)c2cc1OC	16µM*	16µM*	-61*	nt	nt	nt
CC(C)C[C@@H](CC(=O)N[C@H](CC(=O)N[C@@H]1CCCC[C@H]1C(=O)N[C@H](CC(=O)N[C@@H](CCC(=O)O)CC(=O)O)Cc1c[nH]c2ccccc12)C(C)C)NC(=O)[C@@H]1CNCC[C@H]1N	nt	nt	nt	0%	3%	nt
Cc1cccc(-n2c(C)cc(C=C3C(=O)c4ccccc4C3=O)c2C)c1	13µM*	?	-58*	-19%	3%	?
CCOC(=O)C1CCN(C(=O)COC(=O)Cc2ccc(Cl)cc2)CC1	-4%	1%	19	-3%	-2%	0%
CCOc1ccc(-c2nn(-c3ccccc3)cc2/C=C(\C#N)S(=O)(=O)c2ccccc2)cc1C	13µM*	?	-15	2%	-3%	?
CN(C)C(=O)CCc1ccc2c3c([nH]c2c1)[C@]1(CCC2CCCC2)[C@@H](C(=O)N2CCOCC2)C[C@H](CC(=O)NCCc2ccccn2)C(=O)N1CC3	3%	-6%	-5	nt	nt	14%
c1csc(C2Nc3cccc4cccc(c34)N2)c1	?	16µM*	-27	-21%	-17%	1%
Cn1c(=O)n(C)c2cc([N+](=O)[O-])c(N3CCN(C(=O)c4ccc(Cl)cc4)CC3)cc21	?	?	-80*	-3%	-1%	-14%
CCOC(=O)c1c(NC(=O)c2ccco2)sc2c1CCCCC2	29µM*	29µM*	4	12%	4%	-1%
CSc1ccc(CN2CCC(C)(Oc3ccc(-n4ccnc4)cc3)C2)cc1 (stereo unspecified)	18µM*	18µM*	?	nt	nt	nt
N#Cc1c(N)oc(-c2ccco2)c1-c1ccco1	16µM*	?	?	12%	-10%	26%
COc1ccc(Cn2c(N)c(C#N)c3nc4ccccc4nc32)cc1OC	-22%	-14%	-5	-13%	-20%	-7%
O=[N+]([O-])c1cccc(NC(=S)N2CCc3ccccc32)c1	12%	-6%	23	?	?	13µM*
COc1ccc(/C=N/NC(=O)CCCCCNC(=O)c2ccccc2)cc1	4%	9%	26	18%	-7%	11%
CC1CCN(C(=O)CSCC(=O)Nc2nc(-c3cccs3)cs2)CC1	?	?	30	?	30%	?
